CYP2C9 activ = human CYP2C9 activators, primary screen, biochemical, luminescence; activation factor at 5 µM; Cytochrome P450 2C9 (Homo sapiens), P11712; recombinant CYP2C9, luciferin-H conversion; active compounds read high; factor 1 = untreated enzyme, 0 = blocked; AID 1024, 2008; actives 1.4% (n = 96,000);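 active = activation factor of 2 or more for CYP2C9 at a 5 µM dose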
CYP2C19 inhib = blockers of cytochrome P450 2C19 activity – biochemical, luminescence, ADME assay, primary screen. actives 21% (n = 96,000). AID 778, 2007. CYP2C19 Supersomes, luciferin-H EGE luminescence, 30 min. P33261. inhibition, % at 5 µM;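 active = CYP2C19 inhibition above a set limit at 5 µM in the primary screen, cut at about 50% in these data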
sEH inhibitor = soluble epoxide hydrolase inhibitors, primary screen, biochemical, human sEH; Bifunctional epoxide hydrolase 2 (Homo sapiens), P34913; recombinant human sEH enzymatic activity assay; inhibition, % at 2 µM; actives 0.34% (n = 91,000); AID 707, 2007; in the data active = inhibition above about 80%
Target sequence (P34913 whole entry, looked up): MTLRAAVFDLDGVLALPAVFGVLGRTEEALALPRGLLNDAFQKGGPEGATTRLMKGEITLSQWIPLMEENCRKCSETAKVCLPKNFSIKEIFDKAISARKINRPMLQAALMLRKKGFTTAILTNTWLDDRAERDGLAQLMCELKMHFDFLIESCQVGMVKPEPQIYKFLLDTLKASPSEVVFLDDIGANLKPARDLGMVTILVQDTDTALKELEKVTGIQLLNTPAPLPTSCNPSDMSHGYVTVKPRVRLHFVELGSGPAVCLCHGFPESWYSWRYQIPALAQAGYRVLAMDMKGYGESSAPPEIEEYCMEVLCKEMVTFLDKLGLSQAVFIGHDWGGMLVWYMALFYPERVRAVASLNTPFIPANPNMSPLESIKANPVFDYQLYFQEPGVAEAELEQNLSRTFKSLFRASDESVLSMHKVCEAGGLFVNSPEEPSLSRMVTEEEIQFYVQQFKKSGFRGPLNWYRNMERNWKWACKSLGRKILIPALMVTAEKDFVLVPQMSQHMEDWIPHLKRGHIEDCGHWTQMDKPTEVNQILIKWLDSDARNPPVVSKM
CYP2C9 inhib = blockers of cytochrome P450 2C9 activity – biochemical, luminescence, ADME assay, primary screen; P11712; CYP2C9 Supersomes, luciferin-H conversion; inhibition, % at 5 µM; actives 20% (n = 96,000); AID 777, 2007;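 active = blocking of liver enzyme CYP2C9 beyond about 50% at 5 µM, limit read from the data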
CYP2C19 activ = human CYP2C19 activators, primary screen, biochemical, luminescence | Cytochrome P450 2C19 (Homo sapiens), P33261 | activation factor at 5 µM | 96,000 tested, under 10 active | recombinant CYP2C19, luciferin-H EGE luminescence; active compounds read high; 0 = fully inhibited enzyme, 1 = untreated enzyme | AID 1025, 2008;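 active = activation factor of at least 2 at 5 µM in the primary screen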
sEH act = soluble epoxide hydrolase activators, primary screen, biochemical, human sEH; purified human sEH enzymatic activity, activator screen; actives 0.04% (n = 91,000); activation, % at 2 µM; in the data active = activation above about 37%
Of the large screens only hits and unclear results are named; the others gave an inactive call. In the library only some 27% were active in any assay of this set; here they are far more common.

CC(C)OCCCNC(=O)Cn1nc(-c2ccccc2)ccc1=O	none (no result: sEH inhibitor, sEH act)
CCS(=O)(=O)c1ccc2oc(SCC(=O)NC(C)C3CC4CCC3C4)nc2c1 (centres undefined)	none
COc1ccc(C(CNC(=O)c2cc3ccccc3cc2OC)N2CCCC2)cc1 (centres undefined)	none
CCc1cc(C)cc(OCCNC(=O)c2cncc(Br)c2)c1	CYP2C19 inhib 71.6
COc1ccc(NC(=O)Cn2nc(C(F)(F)F)c3c2CCCC3)cc1OC	none (no result: CYP2C9 activ, CYP2C19 inhib, CYP2C9 inhib, CYP2C19 activ)
O=C1CC(Sc2nnnn2C2CCCCC2)C(=O)N1c1ccccc1 (centres undefined)	none (no result: CYP2C9 activ, CYP2C19 inhib, CYP2C9 inhib, CYP2C19 activ)
Cc1cc(NC(=O)CSc2n[nH]c(CC(C)C)n2)no1	none
CCc1nn(C)c(-c2n[nH]c(=S)n2N)c1Cl	none
Cc1cc(OCC(=O)NCCN2CCOCC2)cc(C)c1Br	CYP2C9 activ 2.1, CYP2C19 inhib 99
CCOc1ccc(NC(=O)CN(C)S(=O)(=O)c2cccs2)cc1	none
Cc1ccc(S(=O)(=O)N/N=C/c2ccc(OC3CSC3)cc2)cc1	none
Cc1ccc(S(=O)(=O)Nc2c(C)ccc3nsnc23)cc1	none (no result: CYP2C9 activ, CYP2C19 inhib, CYP2C9 inhib, CYP2C19 activ)
CC(OC(=O)c1cc2sccc2n1C)C(=O)NCc1ccc2c(c1)OCO2 (centres undefined)	CYP2C9 inhib 82.3
CCOC(=O)N1CCN(Cc2nc(-c3ccc(C)cc3)no2)CC1	none
COc1ccc(-c2nc3nc(C)cc(C)n3n2)cc1	none
N#Cc1cc(-c2ccccc2)nn1-c1ccccc1	none
Clc1ccccc1-c1nc(-c2cccnc2)no1	none
O=C(COc1ccc(F)cc1)Nc1nccs1	none (no result: CYP2C9 activ, CYP2C19 inhib, CYP2C9 inhib, CYP2C19 activ)
Cc1cc(C)c(C(=O)c2ccc(C(=O)NC(C)(C)C)cc2)c(C)c1	none
COc1ccccc1-c1noc(-c2cccs2)n1	none
Cc1ccc(C(=O)N2CCN(c3ccc(Cl)cc3)CC2)cc1	CYP2C19 inhib 54, CYP2C9 inhib 51
COc1ccc(C2Nc3ccccc3C(=O)N2Cc2ccccc2)cc1COc1ccccn1 (centres undefined)	CYP2C19 inhib 54.3, CYP2C9 inhib 60.8
CCCCOc1ccc(C(=O)NCc2ccccn2)cc1	none
c1ccc(-n2ncc3c(NCc4ccccn4)ncnc32)cc1	CYP2C9 inhib 70
COc1ccc(C(=O)OC(C(=O)c2ccc(C)cc2)c2ccccc2)cc1 (centres undefined)	CYP2C9 inhib 57
CCN(CC)CCNCc1ccc(-c2ccc(Cl)cc2)o1	none (no result: sEH inhibitor, sEH act)
c1cc(-c2noc(CCC3CCCC3)n2)ccn1	CYP2C19 inhib 99, CYP2C9 inhib 96
CCOC(=O)c1c(C)[nH]c(C(=O)COC(=O)c2oc3ccc(OC)cc3c2C)c1C	none (no result: sEH inhibitor, sEH act)
COc1ccc(/C=N/NC(=O)Nc2nonc2N)cc1	none (no result: CYP2C9 activ, CYP2C19 inhib, CYP2C9 inhib, CYP2C19 activ)
N#CCCN/N=C(\Cc1nc2ccccc2[nH]1)c1ccccc1	none
OC1(c2ccc(OC(F)F)cc2)CSC(=Nc2cccnc2)N1C1CC1 (centres undefined)	CYP2C19 inhib 100
CC(C)COP(=O)(c1ccc(N(C)C)cc1)C(O)c1ccccn1 (centres undefined)	CYP2C19 inhib 66.7
COCC(C)NC(=O)c1cc(-c2ccccc2OC)on1 (centres undefined)	CYP2C9 activ 2.5
CCOC(=O)c1c(NC(=O)CSc2nnc(-c3ccccc3)o2)sc(C(C)=O)c1C	CYP2C9 inhib 75
CNc1oc(-c2ccccc2Cl)nc1C#N	none
CCOC(=O)c1ccc(NC(=O)c2nn(CC)cc2Br)cc1	none
COc1ccc(OC)c(NC(=O)Cn2cc(C(=O)c3ccco3)c3ccccc32)c1	CYP2C19 inhib 96, CYP2C9 inhib 98
CCN(C1CCCCC1)S(=O)(=O)c1ccc(S(=O)(=O)N2CCN(CCC#N)CC2)cc1	none
CC(C)CNc1oc(-c2ccc(F)cc2)nc1C#N	none
CCOC(=O)N1CCN(C(=O)c2cc(C)no2)CC1	CYP2C19 inhib 71.2
CC(C)CC(C(=O)NCC1CCCO1)N(C(=O)Cn1nnc(-c2ccc(F)cc2)n1)c1ccccc1F (centres undefined)	none
C/C(=N\OC(=O)c1ccc(OC(C)C)cc1)c1ccc(C)c(C)c1	CYP2C19 inhib 56, CYP2C9 inhib 56
CCCOc1ccc(Cc2nc(N)nc(N)n2)cc1	none
COc1ccc(C2CC(=O)N3CN(c4ccc(C)c(Cl)c4)CSC3=C2C#N)cc1 (centres undefined)	CYP2C19 inhib 77, CYP2C9 inhib 98
COc1cccc2cc(-c3nnc(SCC(=O)Nc4nc(C)cs4)n3C)oc12	none
C=CCN(CC=C)C(=S)Nc1ccccc1	none
COC(=O)c1nn(-c2c(C)n(C)n(-c3ccccc3)c2=O)cc1O	none
Cc1ccc(NC(=O)CC2S/C(=N/c3nccs3)N(C)C2=O)cc1C (centres undefined)	CYP2C19 inhib 85.7, CYP2C9 inhib 78.7
CCN(CC)S(=O)(=O)c1ccc2c(c1)nc(SCc1nc3ccsc3c(=O)[nH]1)n2CC	CYP2C9 inhib 69.1
CCc1ccccc1NC(=O)CC1S/C(=N\c2nccs2)N(CC)C1=O (centres undefined)	CYP2C19 inhib 96.1, CYP2C9 inhib 97.2 (no result: sEH inhibitor, sEH act)
CCN1CCn2c3c(c4cc(C)ccc42)CCCC31 (centres undefined)	CYP2C19 inhib 53.8, CYP2C9 inhib 51.6
COc1ccc(CNC(=O)C2=C(C)C(=O)OC23CCC(C)CC3)cc1 (centres undefined)	CYP2C19 inhib 54.8
COc1cccc(-c2nnc(NC(=O)c3ccc(S(=O)(=O)N4CCOCC4)cc3)o2)c1	none
CN(C)c1ccc(NC(=O)COC(=O)CCC(=O)c2ccc(F)cc2)cc1	CYP2C19 inhib 90.3, CYP2C9 inhib 81.4
O=S(=O)(Cc1cc(Oc2ccccc2)nc(-c2ccccc2)n1)c1ccccc1	CYP2C19 inhib 58.8, CYP2C9 inhib 61.2
COc1cccc(NC(=O)COc2ccc(N3CC(C(=O)NCC(C)C)CC3=O)cc2)c1 (centres undefined)	none
Cc1cccc(CN2CCN(C(=O)c3ccccc3F)CC2)c1	CYP2C19 inhib 99.1, CYP2C9 inhib 68.4
Cc1nn(C)c(Oc2ccc(Cl)cc2)c1C(=O)O	none
Nc1ccc(Sc2nnnn2-c2ccccc2)c(Cl)c1	CYP2C19 inhib 93
CC(=O)c1ccc(NC(=O)C2CCN(S(=O)(=O)c3cccc4cccnc34)CC2)cc1	none
CNC(=S)N1N=C(c2ccc(C)cc2)CC1c1ccc(Cl)cc1 (centres undefined)	CYP2C9 inhib 90
CN(C)c1nc(Cl)cc(N2CCOCC2)n1	none
CCC(c1nnnn1Cc1ccco1)N1CCC(C(N)=O)CC1 (centres undefined)	none
CC1(C(=O)O)CCC(C(=O)NC2CCCCC2)C1(C)C (centres undefined)	none
CCOc1ccc(N2C(=O)CN=C2Nc2ccccc2F)cc1	none
CCOC(=O)CSc1nc2cc(OC)ccc2cc1C#N	CYP2C9 inhib 89 (no result: sEH inhibitor, sEH act)
O=C(CN1CCCCCC1)N1c2ccccc2C=Cc2ccccc21	CYP2C19 inhib 51
CCOC(=O)NC(Nc1ncccn1)(C(F)(F)F)C(F)(F)F	none
COc1ccc2ccccc2c1C1CC(=O)N2CN(Cc3ccco3)CSC2=C1C#N (centres undefined)	CYP2C19 inhib 55.2, CYP2C9 inhib 86.5
CCOC(=O)N1CCN(S(=O)(=O)c2cc(OCC(N)=O)c(C)cc2Cl)CC1	none
O=C(Nc1nnc(-c2ccccc2Cl)o1)c1ccco1	CYP2C9 inhib 93.2

Source: PubChem (several laboratories)
